Compounds without any hit were thinned out: in the full panel of roughly 83,000, 20% have a hit.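 Growth was measured after 48 h exposure to one concentration of compound in 96-well plates. Values under 10 count as active.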 A number with no mark means an inactive call. The source made the active and inactive calls.

Growth data for nine compounds are collected here from PubChem BioAssay (NCI).

Test in all cases: NCI-60 one-dose screen, 48 h (100 = growth as untreated, 0 = no growth, -100 = all killed)
Settings in all cases: 10 µM unless noted

In assay [1] the test system is NCI-H23 lung.
For assay [2], the system named is NCI-H226 lung.
Assay [3] deals with NCI-H322M lung.
Assay [4] deals with HOP-92 NSCLC.
The subject of assay [5] is NCI-H522 lung.
The test system of assay [6] is A549/ATCC NSCLC.
The test system of assay [7] is 786-0 renal.
The test system of assay [8] is COLO 205 colon.
Assay [9] deals with DU-145 prostate.
The subject of assay [10] is K-562 leukemia.
Assay [11] deals with MALME-3M melanoma.
The subject of assay [12] is MDA-MB-231 breast.
The test system of assay [13] is RXF 393 renal.
The test system of assay [14] is SF-268 CNS.
Assay [15] has as its system SF-295 CNS.
Assay [16] concerns SF-539 CNS.
Assay [17] concerns UACC-257 melanoma.
Assay [18] deals with M14 melanoma.
The subject of assay [19] is NCI-H460 lung.

Regarding `O=C1/C(=C/c2ccccc2)CN(C(=O)c2cccnc2)C/C1=C\c1ccccc1`, the growth is -30.5% (active) in assay [1]; -43.7% (active) in assay [2]; 34.1% in [3]; 78.7% in assay [4]; -25.4% (active) in assay [5]; 17.2% in [6]. Also, the growth in assay [7] was -53.8% (active); in assay [8] it was -29.5% (active); in assay [9], 14.5%; in assay [10] it was 2.62% (active); in assay [11] it was 23.9%; in [12], 3.84% (active). Moreover, the growth in assay [13] was -64.1% (active); in [14], 17.4%; in [15], -8.61% (active); in [16], -4.29% (active); in [17], 23.9%; in assay [18], -41.5% (active).
On to `O=C1NC(=C(Cl)Cl)/C(=N/S(=O)(=O)NCCc2c[nH]c3ccccc23)N1`, for which the growth in assay [1] is 97.4%; in assay [2], 86%; in [3], 27.7%; in [19], 66.8%; in assay [4] it was 39%; in assay [5], 17.2%. The growth in assay [6] is 99.3%; in [7], 66.5%; in assay [8], 110%; in assay [9], 92.3%; in assay [10], 55%; in assay [11], 70%. Moreover, the growth is 44.8% in [12]; 81.9% in assay [13]; 21.4% in [14]; 98.7% in assay [15]; 25.1% in assay [16]; 73.9% in assay [17]. In addition, the growth in [18] is 83.8%.
For `CCN(CCO)CC(C)Nc1ccc([N+](=O)[O-])c2sc3ccccc3c(=O)c12` (stereo not drawn), the growth in assay [1] is 40.2%; in assay [2] it was 14.4%; in assay [3], 15.6%; in [19], 9.73% (active); in [4] it was -0.953% (active); in assay [5], 15.3%. The growth in [7] was 34.3%; in [8] it was 15%; in assay [9] it was 41.3%; in [10], 12.5%; in [11], 13.4%; in [12], 48.8%. Moreover, the growth in assay [13] is 9.27% (active); in [14], 36.1%; in [15] it was 17.4%; in [16], 25%; in assay [17], 31.5%; in [18] it was 29.3%.
`Cc1nn(-c2ccccc2)c(N2CCCCC2)c1/C=N/NC(=O)Cn1c(=O)sc2ccccc21`: the growth in assay [1] is 82.6%; in assay [2], 92.8%; in assay [3], 76.3%; in [19], 81.5%; in assay [4] it was 65.6%; in assay [5], 64.9%. The growth is 66% in assay [6]; 97.2% in assay [7]; 88.2% in [8]; 95.8% in [9]; 43.4% in assay [10]; 101% in assay [11]. Also, the growth was 79% in [12]; 89.9% in assay [13]; 79.2% in assay [14]; 56.7% in assay [15]; 92.2% in assay [16]; 95.2% in assay [17]. Further, the growth in assay [18] is 72.2%.
With `Cc1ccc2[nH]c(=O)c3c(c2c1)OC(N)=C(C#N)C31C(=O)c2cccc3cccc1c23` (stereo not drawn), the growth in [1] is 103%; in [2], 91.1%; in [3], 100%; in assay [19] it was 101%; in assay [4], 104%; in [5], 89.3%. The growth in [6] is 103%; in assay [7], 100%; in [8], 103%; in [9], 101%; in [10], 87.8%; in assay [11], 99.2%. Moreover, the growth in assay [12] is 87.4%; in assay [13] it was 97%; in assay [14], 94.6%; in assay [15], 104%; in [16], 95.9%; in assay [17], 108%. Also, in assay [18], the growth was 98.2%.
With `Cc1ccc(N=Nc2c(N)nn(-c3ccccc3)c2N)cc1`, the growth in assay [1] is 6.74% (active); in assay [2], 76%; in [3], 32.7%; in assay [19] it was 9.76% (active); in assay [4] it was 86.2%; in [5], -11% (active). Further, the growth in assay [7] is 63.7%; in assay [8], 16.9%; in assay [9], 27.8%; in assay [10], 7.43% (active); in [11], 39.3%; in [12], 54.4%. In addition, the growth in assay [13] is -0.509% (active); in assay [14], 54.5%; in [15] it was 13.8%; in [16], 11.4%; in [17], 63.4%; in assay [18] it was -2.8% (active).
On to `O=C(c1ccc(F)c(Cl)c1)N1c2ccccc2Sc2ccccc21`, for which the growth in assay [1] was 78.5%; in [2] it was 77.3%; in [3], 102%; in assay [19], 99.5%; in assay [4], 37%; in [5], 42.5%. In addition, the growth in assay [6] is 65.6%; in assay [7], 79.8%; in assay [8] it was 44.7%; in [9], 90.3%; in assay [10] it was 21.5%; in assay [11], 64.1%. Moreover, the growth was 61% in assay [12]; 70.8% in assay [13]; 66.8% in assay [14]; 64.3% in assay [15]; 62.3% in assay [16]; 61% in assay [17]. Besides, the growth in assay [18] is 53.1%.
With `CCCNc1nc2ccccc2c2c(=O)c3cccc(Cl)c3sc12`, the growth is 74.1% in assay [1]; 84.9% in [2]; 89.6% in assay [3]; 78.7% in [19]; 89.5% in assay [4]; 82.3% in [5]. Moreover, the growth in assay [6] is 94%; in assay [7], 110%; in assay [8] it was 94.7%; in assay [9], 98.2%; in assay [10] it was 86%; in assay [11] it was 81.9%. Besides, the growth is 105% in assay [12]; 98.5% in assay [13]; 101% in assay [14]; 98.8% in assay [15]; 110% in [16]; 107% in assay [17]. The growth in assay [18] was 101%.
Turning to `O=C(O)c1cccc(N/C=C/C(=O)c2cc3cc(Br)ccc3oc2=O)c1`, the growth is 98.1% in assay [1]; 94.6% in assay [2]; 100% in assay [3]; 97% in assay [19]; 103% in assay [4]; 91.8% in assay [5]. The growth is 92.4% in assay [6]; 99.4% in assay [7]; 110% in assay [8]; 108% in assay [9]; 119% in [10]; 104% in [11]. Also, the growth in assay [12] was 93.6%; in [13], 107%; in assay [14], 90.4%; in [15] it was 104%; in [16], 96%; in [17], 99.2%. Also, the growth in assay [18] is 94.2%.
